Source: PubChem BioAssay
Sampled rows, rich in hits. Any-hit rate of the full collection: about 4.1%.
Jurkat NFkB inh = inhibitors of induced NF-kB luciferase reporter, primary screen, TCR NF-kB activation inhibitor project, cell-based, luminescence, uHTS | Jurkat, PMA/ionomycin-induced NF-kB luciferase reporter | inhibition, % at 4 µM | 330,000 tested, 0.53% active; in the data active = inhibition above about 50%
aSyn 5UTR inh = MLPCN primary screen, SNCA 5' untranslated region | alpha-synuclein 5'UTR reporter, inhibitor activity | inhibition, % (tested at 7.5 µM) | 300,000 tested, 0.82% active | AID 1813, 2009; in the data active = inhibition above about 60%; inconclusive = no clear call, values can overlap the other calls;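 also: H4 neuroglioblastoma cells stably carrying SNCA 5'UTR luciferase fusion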
Mdm2-MdmX inh = inhibitors of human Mdm2-MdmX association, primary screen, cell-based, luminescence, split luciferase, SaOS-2, uHTS; Protein Mdm4 (Homo sapiens) + E3 ubiquitin-protein ligase Mdm2 (Homo sapiens), …; SaOS-2 split-luciferase Mdm2/MdmX complementation; inhibition, % at 8 µM; 330,000 tested, 3% active; AID 485346, 2010;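 active = inhibition of at least 50% at 8 µM in the primary screen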
697 NFkB inh = inhibitors of PMA/ionomycin-induced NF-kB reporter, 697 cells, primary screen, B-cell NF-kB inhibitor project, cell-based, luminescence, uHTS | inhibition, % at 4 µM | 330,000 tested, 0.33% active | 697 B-cell NF-kB luciferase reporter, 16 h | AID 435022, 2010; in the data active = inhibition above about 35%
Gli-Sufu block = Gli-Sufu pathway antagonists, primary screen, luciferase luminescence, Sufu-KO-LIGHT cells, uHTS | Sufu-KO-LIGHT fibroblasts, Gli luciferase reporter luminescence | inhibition, % at 5 µM | 340,000 tested, 0.74% active | AID 588413, 2011;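 active = inhibition above about 55%, limit read from the data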
KLF5 inhibitor = KLF5 expression inhibitors, primary screen, DLD-1 cells, luminescence. DLD-1 KLF5 promoter-luciferase reporter. AID 1700, 2009. 290,000 tested, 0.23% active. inhibition, % at 5 µM;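 active = inhibition above a per-plate limit of that plate's mean compound inhibition plus 3 SD, cut at about 60% in these data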;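 also: higher means less KLF5 promoter-driven luciferase light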
Mdm2-MdmX conf = Mdm2-MdmX complex disruptors, retested hits, confirmation, luminescence, single concentration; shares compounds with Mdm2-MdmX inh; 10,000 tested, 55% active; inhibition, % at 8 µM; AID 489028, 2010; Mdm2-MdmX binding, luminescent assay; in the data active = inhibition above about 40%
Full FLuc ctr = full-length luciferase signal inhibition, confirmation, counter-screen for Mdm2/MdmX interaction inhibitor project, cell-based, single concentration, SaOS-2. shares compounds with Mdm2-MdmX inh. SaOS-2 full-length luciferase counterscreen, luminescence. inhibition, % at 8 µM. 6,200 tested, 77% active. AID 504607, 2011;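 active = mean inhibition at 8 µM reaching about 37%, which flags the compound as non-specific, limit read from the data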;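 also: p53-null SaOS-2 cells with luciferase driven by a doxycycline-inducible promoter; compound on cells about two nights before reading with doxycycline added after day one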
Numbers stand for hits.

O=C(N/N=C/c1sc2ccccc2c1O)c1ccccc1 was read as Jurkat NFkB inh inactive, aSyn 5UTR inh 82, Mdm2-MdmX inh 68, 697 NFkB inh inactive, Gli-Sufu block inactive, KLF5 inhibitor inactive, Mdm2-MdmX conf 67 and Full FLuc ctr 41.
COc1ccc(NC(=O)Cn2ncn3nc(-c4ccc(OC)cc4)cc3c2=O)cc1 was read as Jurkat NFkB inh inactive, aSyn 5UTR inh inactive, Mdm2-MdmX inh 79.6, 697 NFkB inh inactive, Gli-Sufu block inactive, KLF5 inhibitor inactive, Mdm2-MdmX conf inactive and Full FLuc ctr 90.4.
Oc1ccc(CNc2ccccc2F)c2cccnc12 was read as Jurkat NFkB inh inactive, aSyn 5UTR inh 86.7, Mdm2-MdmX inh 89.2, 697 NFkB inh inactive, Gli-Sufu block inactive, KLF5 inhibitor inactive, Mdm2-MdmX conf 85.5 and Full FLuc ctr inactive.
Screening Cc1nnc(SCC(=O)c2cc(C)n(-c3c(C)n(C)n(-c4ccccc4)c3=O)c2C)s1 returned Jurkat NFkB inh inactive, aSyn 5UTR inh inactive, Mdm2-MdmX inh inactive, 697 NFkB inh inactive, Gli-Sufu block inactive and KLF5 inhibitor inactive.
For O=C1C=C(c2ccc3ncccc3c2)C[C@@H](c2ccc(Cl)cc2)C1 the results were Jurkat NFkB inh inactive, Mdm2-MdmX inh 54.1, 697 NFkB inh inactive, Gli-Sufu block inactive, Mdm2-MdmX conf 46.3 and Full FLuc ctr 82.7.
O=C(O)CSc1ncnc2scc(-c3ccccc3)c12 was read as Jurkat NFkB inh inactive, aSyn 5UTR inh inactive, Mdm2-MdmX inh inactive, 697 NFkB inh inactive, Gli-Sufu block inactive and KLF5 inhibitor inactive.
For O=[N+]([O-])c1cc(Cl)cc(/C=N/Nc2nc3ccccc3s2)c1O the results were Jurkat NFkB inh inactive, aSyn 5UTR inh inactive, Mdm2-MdmX inh 80, 697 NFkB inh inactive, Gli-Sufu block inactive, KLF5 inhibitor inactive and Mdm2-MdmX conf inactive.
COc1cccc2oc3ccc(C#Cc4ccccn4)cc3c(=O)c12 was read as Jurkat NFkB inh inactive, aSyn 5UTR inh inactive, Mdm2-MdmX inh inactive, 697 NFkB inh inactive, Gli-Sufu block inactive and KLF5 inhibitor inactive.
`CC(NCC(O)COC1CCC(C(C)(C)C)CC1)c1ccccc1` (centres undefined) gave Jurkat NFkB inh inactive, aSyn 5UTR inh inactive, Mdm2-MdmX inh 55, 697 NFkB inh inactive, Gli-Sufu block inactive, KLF5 inhibitor inactive, Mdm2-MdmX conf inactive and Full FLuc ctr 77.
Screening Cc1ccc(C(=O)N2CCN(c3ccccc3Cl)CC2)cc1[N+](=O)[O-] returned Jurkat NFkB inh inactive, aSyn 5UTR inh inactive, Mdm2-MdmX inh inactive, 697 NFkB inh inactive, Gli-Sufu block inactive and KLF5 inhibitor inactive.
For CN(C)CCCNc1c2c(nc3ccccc13)CCC2 the results were Jurkat NFkB inh inactive, aSyn 5UTR inh inactive, Mdm2-MdmX inh inactive, 697 NFkB inh inactive, Gli-Sufu block inactive and KLF5 inhibitor inactive.
Screening COc1ccc(CN2CCN(C(=O)c3cc(-c4cccnc4)nc4ccc(Cl)cc34)CC2)c(OC)c1OC returned Jurkat NFkB inh inactive, aSyn 5UTR inh inactive, Mdm2-MdmX inh 51, 697 NFkB inh inactive, Gli-Sufu block inactive, KLF5 inhibitor inactive, Mdm2-MdmX conf 49 and Full FLuc ctr 73.
For Cc1nc(SCC(=O)N2CCOCC2)c2c3c(sc2n1)CCC3 the results were Jurkat NFkB inh inactive, Mdm2-MdmX inh inactive, 697 NFkB inh inactive and Gli-Sufu block inactive.
`O=C(O)C1CCN(C(=O)c2ccccc2N2C(=O)[C@@H]3Cc4c([nH]c5ccccc45)C(c4cccc(Cl)c4)N3C2=O)CC1` (some centres undefined) gave Jurkat NFkB inh inactive, aSyn 5UTR inh inactive, Mdm2-MdmX inh inactive, 697 NFkB inh inactive, Gli-Sufu block inactive and KLF5 inhibitor inactive.
Screening CC(=O)c1cc(C(=O)Nc2ccc3ccccc3c2)c(C)o1 returned Jurkat NFkB inh inactive, aSyn 5UTR inh inactive, Mdm2-MdmX inh inactive, 697 NFkB inh inactive, Gli-Sufu block inactive and KLF5 inhibitor inactive.
`CC[C@]12c3[nH]c4ccc(OC)cc4c3CCN1C(=O)C(CC(=O)NC/C=C(\C)CCC=C(C)C)C[C@@H]2C(=O)N1CCN(C(=O)c2ccco2)CC1` (some centres undefined) gave Mdm2-MdmX inh inactive, 697 NFkB inh inactive and Gli-Sufu block inactive.
`CN(C)CCCN1c2ccccc2Sc2ccc(Cl)cc21` gave Jurkat NFkB inh inactive, aSyn 5UTR inh inactive, Mdm2-MdmX inh 67.9, 697 NFkB inh inactive, Gli-Sufu block inactive, KLF5 inhibitor inactive and Mdm2-MdmX conf inactive.
CCN(CC)c1nc(Nc2ccccc2)nc(Oc2ccc(=O)n(C)n2)n1 was read as Jurkat NFkB inh inactive, aSyn 5UTR inh inactive, Mdm2-MdmX inh 64, 697 NFkB inh inactive, Gli-Sufu block inactive, KLF5 inhibitor inactive and Mdm2-MdmX conf inactive.
Screening CCOC(=O)COc1ccccc1C(=O)c1cnn(-c2ccccc2)c1 returned Jurkat NFkB inh inactive, aSyn 5UTR inh inactive, Mdm2-MdmX inh inactive, 697 NFkB inh inactive, Gli-Sufu block inactive and KLF5 inhibitor inactive.
For COc1cc2c3nnc(-c4ccc(F)cc4)c-3cn(Cc3ccccc3)c2cc1OC the results were Jurkat NFkB inh inactive, aSyn 5UTR inh inactive, Mdm2-MdmX inh 100, 697 NFkB inh inactive, Gli-Sufu block inactive, KLF5 inhibitor inactive, Mdm2-MdmX conf 94 and Full FLuc ctr 57.
For COc1cccc(C(=O)Nc2ccc3c(cc2=O)[C@@H](NC(C)=O)CCc2cc(OC)c(OC)c(OC)c2-3)c1 the results were Jurkat NFkB inh inactive, aSyn 5UTR inh inactive, Mdm2-MdmX inh 71, 697 NFkB inh inactive, Gli-Sufu block inactive, KLF5 inhibitor inactive, Mdm2-MdmX conf 66 and Full FLuc ctr 99.
Nc1cc(OCC(F)(F)F)cc([N+](=O)[O-])c1 was read as Jurkat NFkB inh inactive, aSyn 5UTR inh inactive, Mdm2-MdmX inh inactive, 697 NFkB inh inactive, Gli-Sufu block inactive and KLF5 inhibitor inactive.
COc1cc(F)cc(-c2ccc3c(c2)c(-c2cccs2)c(-c2cc(OC)cc(OC)c2)n3C)c1 was read as Jurkat NFkB inh inactive, Mdm2-MdmX inh 54, 697 NFkB inh inactive, Gli-Sufu block inactive, Mdm2-MdmX conf 55 and Full FLuc ctr 57.
For OC(CNCC(c1ccc(Cl)cc1Cl)c1c[nH]c2ccccc12)c1ccccc1 (centres undefined) the results were Jurkat NFkB inh inactive, aSyn 5UTR inh inactive, Mdm2-MdmX inh 97, 697 NFkB inh inactive, Gli-Sufu block inactive, KLF5 inhibitor inactive, Mdm2-MdmX conf 80 and Full FLuc ctr 46.
